We go through 32 compounds from PubChem BioAssay (NCATS).

Records with an inconclusive call do not appear. Values without a mark were called inactive. Calls of active or inactive are those of the source. Unless noted, calls follow the shape of the dose curve; as a rule, active = well fitted curve in the direction sought with a large enough effect; inconclusive = small, poorly fitted or top-dose-only effect, or another doubt; inactive = no such curve, though single readings can be large; an effect the other way counts as inactive or inconclusive.

A short description of assay [1]: qHTS for Inhibitors of Plasmodium falciparum (GB4) proliferation (AID 504315). Also: nearly all actives have a fitted effect of over 50% in size. Also: potency is read from the fitted curve at half-maximal effect. Put shortly:
(§1)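 Parasite growth measured as SYBR Green DNA fluorescence (ex 485, em 535 nm) after overnight lysis following 72 h culture at 37 °C, 0.3% parasitemia, 2.5% hematocrit. Values normalized against DMSO and 0.29 uM artemisinin controls, with plate-stack correction.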

Assay [2] can be described thus: qHTS for Inhibitors of Plasmodium falciparum (HB3) proliferation (AID 504318). Also: nearly all actives have a fitted effect of over 60% in size. Also: potency is read from the fitted curve at half-maximal effect. Put shortly: as §1
For assay [3], the target named is Atrial natriuretic peptide receptor 1 (Homo sapiens) (UniProt P16066). Kind of assay: Natriuretic polypeptide receptor (hNpr1) antagonism - Pilot CMLD screen (AID 1347052; calls by dose curve;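 also: cGMP level read as GloSensor luciferase luminescence after agonist stimulation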).
Assay [4] is described as follows: qHTS for Inhibitors of Plasmodium falciparum (7G8) proliferation (AID 504316). Also: nearly all actives have a fitted effect of over 65% in size. Also: potency is read from the fitted curve at half-maximal effect. Put shortly:
as §1

A short description of assay [5]: qHTS for Inhibitors of Plasmodium falciparum (CP250) proliferation (AID 504320). In short, it runs like this:
as §1

Chain of Atrial natriuretic peptide receptor 1 (Homo sapiens) (P16066 whole entry, looked up): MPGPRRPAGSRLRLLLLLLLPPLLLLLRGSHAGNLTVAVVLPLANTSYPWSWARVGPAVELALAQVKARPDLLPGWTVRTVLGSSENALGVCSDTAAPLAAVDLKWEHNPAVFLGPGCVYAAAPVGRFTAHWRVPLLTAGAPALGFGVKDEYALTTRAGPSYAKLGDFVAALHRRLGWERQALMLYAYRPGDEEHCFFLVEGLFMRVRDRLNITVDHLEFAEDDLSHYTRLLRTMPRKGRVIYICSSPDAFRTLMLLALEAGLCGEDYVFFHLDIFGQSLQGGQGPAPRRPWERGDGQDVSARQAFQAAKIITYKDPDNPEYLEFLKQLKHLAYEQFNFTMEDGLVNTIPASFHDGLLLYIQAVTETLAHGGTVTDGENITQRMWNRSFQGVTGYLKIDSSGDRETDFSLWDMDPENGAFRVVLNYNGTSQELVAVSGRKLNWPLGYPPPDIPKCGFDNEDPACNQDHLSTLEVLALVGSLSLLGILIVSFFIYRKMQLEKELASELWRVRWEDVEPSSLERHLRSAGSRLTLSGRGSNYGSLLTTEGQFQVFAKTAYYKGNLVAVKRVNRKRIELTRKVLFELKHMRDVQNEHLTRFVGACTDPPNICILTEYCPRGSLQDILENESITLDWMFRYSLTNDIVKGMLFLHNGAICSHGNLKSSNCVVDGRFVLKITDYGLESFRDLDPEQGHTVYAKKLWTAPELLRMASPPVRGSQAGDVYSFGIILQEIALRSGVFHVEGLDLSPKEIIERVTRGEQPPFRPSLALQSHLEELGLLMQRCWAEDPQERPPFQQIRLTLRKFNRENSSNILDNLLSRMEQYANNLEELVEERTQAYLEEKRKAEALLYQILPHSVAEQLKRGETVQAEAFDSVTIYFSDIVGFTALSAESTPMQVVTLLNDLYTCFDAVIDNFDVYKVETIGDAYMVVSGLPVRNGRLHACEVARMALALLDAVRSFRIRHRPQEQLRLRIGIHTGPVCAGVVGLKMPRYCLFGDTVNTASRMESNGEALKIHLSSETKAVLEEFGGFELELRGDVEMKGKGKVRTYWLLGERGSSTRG

Consider `CC(C)=CCCC(C)=CCN1C(=O)[C@]2(O[C@H](COc3ccccc3)CC3=CCCC32)c2c(Br)cccc21` (some centres not stated), for which the Potency in assay [1] was 1510 nM (active); in assay [2], 1690 nM (active). Besides, the Potency result in assay [3] is “inactive”.

Take `CCc1cc2c(nc1CC)CCN(CCC(C)=NOC[C@@H](O)[C@H]1O[C@@H]3OC(C)(C)O[C@H]3[C@@H]1O)C2`: the Potency entry in assay [1], in assay [5] and in assay [3] was “inactive” in each case. Besides, in assay [4], the Potency was 1690 nM (active).

As to `COc1ccc2c(c1)CO[C@H]([C@H](O)CO)[C@H]2C=CC#Cc1ccc(C(C)(C)C)cc1`, the Potency entry in assay [1], in assay [2], in assay [5] and in assay [3] was “inactive” throughout.

Regarding `COC(=O)C1=C(C)N(CC2CC2)C(=O)NC1c1ccc(Br)cc1` (configuration not stated), the Potency entry in assay [1], in assay [2], in assay [5] and in assay [3] was “inactive” throughout.

With `COC(=O)N[C@H](C(C(=O)OC)=C(C)NCc1ccccc1)c1cccc(C)c1`, the Potency result in assay [1], in assay [4], in assay [5] and in assay [3] was “inactive” in each case.

On to `CC(=O)C1=C(C)N(CCC=Cc2ccccc2)C(=O)NC1c1ccccc1` (configuration not stated), for which the Potency entry in assay [1], in assay [2], in assay [5] and in assay [3] was “inactive” throughout.

In the case of `CC1=C[C@]2(O[C@H](COc3ccccc3)C1)C(=O)N(C)c1ccccc12`, the Potency result in assay [1], in assay [2] and in assay [5] was “inactive” in each case. Also, the compound was called inactive in assay [3].

As to `c1ccc(CCc2nc(-c3ccccc3)oc2NC2CCCCC2)cc1`, the Potency result in assay [1], in assay [2] and in assay [3] was “inactive” each time.

`N#Cc1ccc2c(c1)C[C@]1(CCCCN3C(=O)c4ccccc4C3=O)Oc3cc(-c4ccccc4)oc(=O)c3[C@H]2O1`: the Potency result in assay [1], in assay [2] and in assay [3] was “inactive” in each case.

In the case of `COC(=O)C(c1ccc(OC)c(OC)c1)C1c2ccccc2C=C(C)N1C(=O)OC` (configuration not stated), the Potency result in assay [1], in assay [4], in assay [5] and in assay [3] was “inactive” each time.

In the case of `COC1=C[C@H](C(=O)N[C@H]2CCCC[C@H]2NC(C)=O)[C@H](C)[C@@H](c2ccccc2)CC1=O`, the Potency result in assay [1], in assay [4], in assay [5] and in assay [3] was “inactive” in each case.

For the compound `C=CC1=C2C=C(C3CC3)N(CC(C)C)C=C2C(=O)C(C)(OC(=O)c2ccco2)C1=O` (configuration not stated), the Potency entry in assay [1], in assay [2] and in assay [3] was “inactive” each time.

For `COc1ccc2c(c1)O[C@@H](c1ccc3c(c1)OCO3)[C@H](OC(=O)NCCOc1ccccc1)C2=O`, the Potency result in assay [1], in assay [5] and in assay [3] was “inactive” in each case.

For the compound `C=C(C[C@@]1(C(=O)OC)C=C[C@@H](C)[C@H](c2ccccc2Br)N1C(=O)C(F)(F)F)c1ccccc1`, the Potency in assay [4] was 1900 nM (active). Moreover, in assay [3], the Potency result was “inactive”.

For `COC(=O)C1=C(C(=O)OC)[C@@H]2N(C)c3ccccc3[C@@]23CCC(=O)N(Cc2ccc(OC)cc2)C3=N1`, the Potency entry in assay [1], in assay [5] and in assay [3] was “inactive” each time.

`COC(=O)C1=C(C(=O)OC)[C@@H]2N(Cc3ccccc3)c3ccccc3[C@@]23C[C@@H](C(=O)OC)N(C(=O)NCc2ccccc2)C3=C1`: the Potency entry in assay [1], in assay [5] and in assay [3] was “inactive” throughout.

On to `C[C@H]1CC[C@H]2C(=O)N(Cc3ccccc3)C[C@@H](O)CN2[C@H]1c1cccc(Br)c1`, for which the Potency entry in assay [1], in assay [5] and in assay [3] was “inactive” in each case.

On to `CCCC[C@]12Cc3cc(OC)c(OC)cc3[C@H](O1)c1c(cc(-c3ccccc3)oc1=O)O2`, for which, in assay [4], the Potency was 1510 nM (active). In assay [3], the Potency result is “inactive”.

Regarding `COc1cccc([C@H]2Oc3ccc(OC)cc3C(=NO[C@H](C)CN3CCCc4nc(C)c(C)cc43)[C@H]2O)c1`, the Potency entry in assay [1], in assay [5] and in assay [3] was “inactive” each time.

As to `COc1ccc([C@]23Cc4cc(OC)c(OC)cc4[C@H](O2)C2=C(CC(C)(C)CC2=O)O3)cc1`, the Potency entry in assay [1], in assay [5] and in assay [3] was “inactive” in each case.

In the case of `C=C(C)[C@@H]1CC2=C(OC)C(CC=C(C)C)(CC=C(C)C)C(=O)C(C(=O)c3ccccc3)=C2O1`, the Potency in assay [4] was 1690 nM (active). In addition, in assay [3], the Potency result is “inactive”.

Consider `COC(=O)C1=C(C(=O)OC)[C@@H]2N(C)c3ccccc3[C@@]23CCC(=O)N(Cc2ccc4c(c2)OCO4)C3=N1`, for which the Potency entry in assay [1], in assay [5] and in assay [3] was “inactive” each time.

As for `COc1cccc([C@@H]2NC(=O)CC=C[C@H](C)[C@H](c3cccc(OC)c3)NC(=O)CC=C[C@H]2C)c1`, the Potency entry in assay [1], in assay [5] and in assay [3] was “inactive” throughout.

As for `CC12C=C(C=Cc3ccc(Br)cc3)C(C)(C1)[C@H](c1ccc(Br)cc1)CC2=O` (some centres not stated), the Potency in assay [4] was 1690 nM (active). In assay [3], the Potency result is “inactive”.

In the case of `CC(C)=CCCC(C)=CCN1C(=O)[C@@]2(CC(C)=C[C@@H](COCc3ccccc3)O2)c2ccccc21`, the Potency result in assay [1], in assay [5] and in assay [3] was “inactive” throughout.

As to `CCCCCCCc1cc2ccc(F)cc2c2c(C(=O)OC)c(C(=O)OC)c(C(=O)OC)n12`, the Potency result in assay [4] and in assay [3] was “inactive” each time.

With `C#CCCOC(=O)N1C2=NC3=C(C(=O)N(Cc4ccc5c(c4)OCO5)C3=O)C3N(C)c4ccccc4[C@]23C[C@H]1CO` (some centres not stated), the Potency result in assay [1], in assay [5] and in assay [3] was “inactive” throughout.

Take `C#CCN1C(=O)[C@]2(OCCC=C[C@H]2C)c2c(Br)cccc21`: the Potency result in assay [1], in assay [5] and in assay [3] was “inactive” in each case.

With `CC1=C[C@@H](COCc2ccccc2)O[C@@]2(C1)C(=O)Nc1cccc(Br)c12`, the Potency result in assay [1], in assay [5] and in assay [3] was “inactive” each time.

For `COc1ccc(O[C@H]2C=C[C@@H](c3ccccc3)O[C@H]2COC(=O)CCC(C)=NOC[C@@H](C)[C@H](OCc2ccccc2)C(C)C)cc1`, the Potency in assay [4] is 1900 nM (active). For the same compound, in assay [3], the Potency entry was “inactive”.

In the case of `CC(C)=CCCC(C)=CCON=C1C[C@@H](O)[C@@H](O)[C@@H]2[C@H]3C(=O)N(Cc4ccccc4)C(=O)[C@@H]3CC[C@@H]12`, the Potency entry in assay [1], in assay [5] and in assay [3] was “inactive” in each case.

As to `CCCCCCc1cc2cc(OC)c(OC)cc2c2c(C(=O)OC)c(C(=O)OC)c(C(=O)OC)n12`, the Potency in assay [4] is 1900 nM (active). Besides, the Potency entry in assay [3] was “inactive”.
